Assay outcomes deposited in PubChem by Broad Institute.
PfHsp90 set2: reduces growth (ATP signal) of yeast expressing P. falciparum Hsp90 | inhibition, % at 9.4 µM | 0.32% of 310,000 active | S. cerevisiae expressing PfHsp90, BacTiter-Glo ATP, 48 h; yeast lacking PDR1 and PDR3 efflux regulators;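 active = every replicate shows inhibition above about 80%, whatever the replicate mean, limit read from the data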;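 note: 0% = DMSO neutral controls and 100% = 20 µM radicicol positive controls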
NSD2 inh: blocks human histone methyltransferase NSD2; NSD2 peptide methylation, AlphaScreen, 120 min; 0.54% of 310,000 active; inhibition, % at 12.5 µM; AID 743445; O96028; in the data active = inhibition above about 50%
SIRT5 block: sirtuin-5 (human) deacylase inhibition; Purified SirT5, succinyl-peptide AMC, trypsin-coupled fluorescence; 1.1% of 330,000 active; AID 652115; inhibition, % at 15 µM; in the data active = inhibition above about 15%
ARNT-TACC3 inh: disruptors of human ARNT/TACC3 interaction. 0.66% of 390,000 active. Q9Y6A5. inhibition, % at 9.99 µM. AlphaScreen His-ARNT PAS-B/GST-TACC3 binding, luminescence; TACC3 fragment carries E629A point mutation;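 active = mean inhibition of replicates at least 50% and at least half of replicates each reaching 50%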;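 note: 0% = complete ARNT plus TACC3 wells and 100% = ARNT alone without TACC3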
Casp6 inh: inhibitors of human caspase-6. P55212. purified caspase-6, Z-VEID-R110 cleavage fluorescence. inhibition, % at 12.5 µM. 0.53% of 350,000 active. AID 686996;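 active = mean inhibition across replicates at least about 35%, with every replicate also reaching that limit, limit read from the data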;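 note: 0% = median of neutral control wells and 100% = no fluorescence left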
Starred values were filed as active, the others as inactive; x = no result given. Rows were chosen to be rich in hits. Some 2.1% of all compounds tested hit in one or more screens of this group.

SMILES | PfHsp90 set2 | NSD2 inh | SIRT5 block | ARNT-TACC3 inh | Casp6 inh
O=C(N/C(=C/c1ccco1)C(=O)N1CCOCC1)c1ccc([N+](=O)[O-])cc1 | -4.9 | 0.1 | 0.8 | -2.4 | -2.4
Cc1ccc(S(=O)(=O)N(C)C[C@H]2OCCCC[C@H](C)Oc3ccc(NS(=O)(=O)c4ccccc4)cc3C(=O)N([C@H](C)CO)C[C@@H]2C)cc1 | x | x | 3.5 | 0.6 | -2.5
O=C(CN1CCOCC1)N[C@H]1CC[C@H](CCNS(=O)(=O)c2ccccc2F)O[C@H]1CO | x | x | -1.2 | -16.7 | 0.4
CC1CCc2[nH]c3ccc(C(=O)O)cc3c2C1 (stereo unspecified) | 22.0 | 0.4 | -8.7 | 11.1 | 48.4*
COc1cc(OC)c2c(-c3ccccc3)cc(=O)oc2c1C(CCN1CCCC(C)C1)c1ccc(N(C)C)cc1 (stereo unspecified) | -21.2 | x | x | 45.4* | 1.0
Cc1ccc(NC(=O)c2noc3c2CCC3)cc1C | -12.3 | 9.7 | 1.8 | -8.1 | 53.7*
Cc1noc(C)c1NC(=O)Nc1cccc2c1O[C@H](CN(C)CC1CCCCC1)[C@@H](C)CN([C@H](C)CO)C2=O | x | x | -3.3 | 9.4 | -1.7
CCN(C(=O)COC(=O)CNC(=O)c1ccc2ccccc2c1)C1CCS(=O)(=O)C1 (stereo unspecified) | 4.5 | -8.2 | -1.4 | -8.4 | 47.3*
COc1cc(OC)c(-c2nn3c(C4CCCCC4)nnc3s2)cc1OC | -32.1 | -1.7 | -4.6 | 13.6 | 43.1*
Cc1ccccc1CNC(=O)c1ccc(Cl)c([N+](=O)[O-])c1 | 6.9 | -0.7 | x | 2.6 | x
Cc1nc(C)c(C(=O)C2=C(O)C(=O)N(CCN3CCOCC3)C2c2ccco2)s1 (stereo unspecified) | -6.7 | 1.7 | x | 49.5* | x
CC1CCN(C(=O)c2[nH]cnc2C(=O)NCc2ccc(CNC(=O)OC(C)(C)C)cc2)CC1 | x | x | 17.0* | -3.0 | -0.6
O=C(C=Cc1ccc2c(c1)OCO2)c1ccccc1 | x | 0.5 | -1.4 | 8.1 | -4.2
Cc1ccc(O)c(NC(=O)CSc2n[nH]c(-c3ccccc3)n2)c1 | 3.6 | 3.1 | -5.4 | -1.4 | -8.6
C[C@@H]1CN([C@@H](C)CO)C(=O)Cc2cc(N(C)C)ccc2O[C@H]1CN(C)S(=O)(=O)c1ccc(Cl)cc1 | x | x | 5.7 | 12.0 | 4.1
Cc1noc(C)c1NC(=O)N(C)C[C@H]1Oc2ccc(NC(=O)c3ccncc3)cc2CC(=O)N([C@@H](C)CO)C[C@@H]1C | x | x | 6.0 | -4.3 | -0.4
O=C(N/N=C/c1cc(Cl)cc([N+](=O)[O-])c1O)c1cccc(S(=O)(=O)N2CCOCC2)c1 | -12.5 | x | 1.4 | 70.6* | 7.7
CC(C)NC(=O)N(C)C[C@@H]1Oc2ccc(NC(=O)Cc3cn(C)c4ccccc34)cc2C(=O)N([C@H](C)CO)C[C@H]1C | x | x | 1.9 | 1.8 | 0.7
O=C(CSc1ccc(-c2ccccn2)nn1)c1ccc([N+](=O)[O-])cc1 | 16.1 | -14.4 | -2.0 | 51.6* | -2.9
O=C(Nc1ccc(F)cc1)N1C[C@@H]2[C@H](c3ccccc31)[C@@H](CO)N2C(=O)Cc1cccnc1 | x | x | -0.1 | -0.8 | -0.5
O=C(O)CCN1C(=O)/C(=C\c2ccncc2)SC1=S | 30.1 | -6.5 | 2.4 | 4.5 | 7.4
O=C(Nc1nc(-c2ccccn2)cs1)c1ccc(Br)s1 | 126.4* | 1.6 | x | x | x
COc1ccc(CN(C)C[C@@H]2Oc3c(NS(=O)(=O)c4cccs4)cccc3C(=O)N([C@@H](C)CO)C[C@@H]2C)cc1 | x | x | -1.7 | -6.8 | -0.3
CC(C)(C)SCCNC(=O)c1ccc(Cl)c([N+](=O)[O-])c1 | 101.8* | -0.2 | x | 1.1 | x
CCc1nnc(NC(=O)c2ccc(S(=O)(=O)N(CCOC)CCOC)cc2)o1 | -3.8 | 0.7 | x | 46.0* | x
SMILES | PfHsp90 set2 | NSD2 inh | SIRT5 block | ARNT-TACC3 inh | Casp6 inh
O=C(Nc1cccc(-c2cn3ccccc3n2)c1)c1cc2ccccc2oc1=O | -55.9 | -2.4 | 19.4* | -11.3 | -4.6
CC(C)CC#Cc1ccc2c(c1)O[C@H](CN(C)S(=O)(=O)c1cccc(F)c1)[C@H](C)CN([C@@H](C)CO)S2(=O)=O | x | x | 17.3* | 3.3 | -2.0
Cc1ccc(C)c(NCC(=O)NNC(=S)Nc2ccccc2)c1 | 11.7 | 0.1 | 18.3* | 12.9 | -3.0
O=C(NCc1cc(C(F)(F)F)ccc1Cl)c1cccc2c1C(=O)c1ccc(N3CCC(N4CCCCC4)CC3)cc1S2(=O)=O | x | x | -0.9 | x | -5.2
Cc1ccc(S(=O)(=O)N2[C@@H](c3ccc(C(C)(C)C)cc3)C(C(=O)O)=CC[C@H]2c2ccc(C(C)C)cc2)cc1 | -2.8 | x | 28.1* | -1.2 | 33.2
NNC(=O)Cn1c(-c2ccccc2)cc2ccccc21 | 10.7 | 5.9 | 21.2* | 0.3 | -0.1
COc1ccc(S(=O)(=O)N2C[C@H](O)COC[C@@H]3O[C@H](CC(=O)NCc4ccc(Cl)c(Cl)c4)CC[C@H]32)cc1 | x | x | 4.0 | -3.9 | 1.6
CCN(CC)CCC(c1ccc(N(C)C)cc1)c1c(OC)cc(OC)c2c(-c3ccccc3)cc(=O)oc12 (stereo unspecified) | x | x | -2.1 | 38.6* | -7.2
O=C1NC(=S)S/C1=C1\Sc2ccccc2N1CCCS(=O)(=O)O | 9.6 | 3.2 | x | 3.7 | x
C[C@H](CO)N1C[C@H](C)[C@@H](CN(C)C(=O)C2CCC2)Oc2ncc(-c3cccc(F)c3)cc2C1=O | x | x | 3.0 | -5.6 | -3.6
O=C1Nc2ccccc2N(C(=O)c2ccc3ccccc3c2)C1c1nc2ccccc2[nH]1 (stereo unspecified) | x | x | 16.2* | x | -1.6
COc1ccc(S(=O)(=O)Nc2cccc3c2O[C@H](CN(C)Cc2ccncc2)[C@H](C)CN([C@H](C)CO)C3=O)cc1 | x | x | 0.9 | -5.9 | 1.1
C=CCN=c1scc(-c2ccccc2)n1/N=C/c1ccccn1 | -23.1 | 9.4 | -1.1 | 46.6* | 0.2
Cc1ccc(/C=N/n2c(-c3ccccn3)n[nH]c2=S)o1 | -13.0 | -6.8 | x | 91.4* | 8.7
COc1cc(/C=C(\C(=O)O)c2ccc(S(=O)(=O)N3CCCCC3)s2)ccc1OC(F)F | x | 0.2 | x | x | x
O=C(CNC(=O)c1cccc(F)c1)OCC(=O)N1CCCCC1 | -14.2 | -0.6 | x | x | x
CC(=O)N(C)C[C@H]1Oc2cc(C#Cc3ccncc3)ccc2S(=O)(=O)N([C@H](C)CO)C[C@H]1C | x | x | 3.9 | -2.0 | 1.0
O=C(O)CCC(=O)N1N=C(c2ccco2)CC1c1ccco1 (stereo unspecified) | -0.1 | 5.2 | 3.3 | -3.0 | 41.1*
CN(C)C(=O)c1ccc(-c2ccccc2[C@H]2[C@@H](C#N)N(C(=O)C3CC3)[C@@H]2CO)cc1 | x | x | -4.8 | x | -1.0
Cc1ccc(S(=O)(=O)N(C)C[C@H]2OCCCC[C@@H](C)Oc3ccc(NS(=O)(=O)c4ccc(Cl)cc4)cc3C(=O)N([C@@H](C)CO)C[C@@H]2C)cc1 | x | x | 21.3* | 6.1 | 1.6
O=c1n(-c2ccccc2)c(=O)n2n1CC(COc1ccccc1)=C1[C@@H](c3ccccc3)OB(O)C[C@@H]12 | x | x | 9.3 | 9.7 | 0.7
COc1ccc(-c2nnc(SCC(=O)NCC3CCCO3)n2C)cc1 (stereo unspecified) | -6.6 | 12.0 | -3.8 | -5.5 | 7.1
COc1cc(-c2nnc3sc(C4CCCCC4)nn23)cc(OC)c1OC | -20.3 | x | x | 3.5 | x
CN(c1ccc(OCC(=O)Nc2ccc(S(N)(=O)=O)cc2)cc1)S(=O)(=O)c1ccc(F)cc1 | 8.6 | 1.4 | -0.6 | 2.1 | 5.1
